Molecules are shown by their SMILES. A number with no mark means an inactive call. Activity calls are given as the source filed them. Rule as the data show it, unless noted: active = inhibition above about 28%; inactive = the rest.

For assay [1], the target named is Nuclear receptor coactivator 3 (Homo sapiens) (UniProt Q9Y6Q9). Kind of assay: SRC3 coactivator transcriptional activity inhibitors, confirmation, cell-based, luminescence, quadruplicate (AID 588792;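 active = mean inhibition over 43.08%, the solvent-only control mean plus 3 SD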;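 also: 0% = DMSO treated cells and 100% = gossypol at 36 µM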). The settings on record: HEK293 GAL4-SRC3 luciferase reporter, at 3.6 µM, active compounds read high. (In a reporter assay the amount or activity of a reporter protein is the signal.)
Chain of Nuclear receptor coactivator 3 (Homo sapiens) (Q9Y6Q9 whole entry, looked up, the tested form may be a part): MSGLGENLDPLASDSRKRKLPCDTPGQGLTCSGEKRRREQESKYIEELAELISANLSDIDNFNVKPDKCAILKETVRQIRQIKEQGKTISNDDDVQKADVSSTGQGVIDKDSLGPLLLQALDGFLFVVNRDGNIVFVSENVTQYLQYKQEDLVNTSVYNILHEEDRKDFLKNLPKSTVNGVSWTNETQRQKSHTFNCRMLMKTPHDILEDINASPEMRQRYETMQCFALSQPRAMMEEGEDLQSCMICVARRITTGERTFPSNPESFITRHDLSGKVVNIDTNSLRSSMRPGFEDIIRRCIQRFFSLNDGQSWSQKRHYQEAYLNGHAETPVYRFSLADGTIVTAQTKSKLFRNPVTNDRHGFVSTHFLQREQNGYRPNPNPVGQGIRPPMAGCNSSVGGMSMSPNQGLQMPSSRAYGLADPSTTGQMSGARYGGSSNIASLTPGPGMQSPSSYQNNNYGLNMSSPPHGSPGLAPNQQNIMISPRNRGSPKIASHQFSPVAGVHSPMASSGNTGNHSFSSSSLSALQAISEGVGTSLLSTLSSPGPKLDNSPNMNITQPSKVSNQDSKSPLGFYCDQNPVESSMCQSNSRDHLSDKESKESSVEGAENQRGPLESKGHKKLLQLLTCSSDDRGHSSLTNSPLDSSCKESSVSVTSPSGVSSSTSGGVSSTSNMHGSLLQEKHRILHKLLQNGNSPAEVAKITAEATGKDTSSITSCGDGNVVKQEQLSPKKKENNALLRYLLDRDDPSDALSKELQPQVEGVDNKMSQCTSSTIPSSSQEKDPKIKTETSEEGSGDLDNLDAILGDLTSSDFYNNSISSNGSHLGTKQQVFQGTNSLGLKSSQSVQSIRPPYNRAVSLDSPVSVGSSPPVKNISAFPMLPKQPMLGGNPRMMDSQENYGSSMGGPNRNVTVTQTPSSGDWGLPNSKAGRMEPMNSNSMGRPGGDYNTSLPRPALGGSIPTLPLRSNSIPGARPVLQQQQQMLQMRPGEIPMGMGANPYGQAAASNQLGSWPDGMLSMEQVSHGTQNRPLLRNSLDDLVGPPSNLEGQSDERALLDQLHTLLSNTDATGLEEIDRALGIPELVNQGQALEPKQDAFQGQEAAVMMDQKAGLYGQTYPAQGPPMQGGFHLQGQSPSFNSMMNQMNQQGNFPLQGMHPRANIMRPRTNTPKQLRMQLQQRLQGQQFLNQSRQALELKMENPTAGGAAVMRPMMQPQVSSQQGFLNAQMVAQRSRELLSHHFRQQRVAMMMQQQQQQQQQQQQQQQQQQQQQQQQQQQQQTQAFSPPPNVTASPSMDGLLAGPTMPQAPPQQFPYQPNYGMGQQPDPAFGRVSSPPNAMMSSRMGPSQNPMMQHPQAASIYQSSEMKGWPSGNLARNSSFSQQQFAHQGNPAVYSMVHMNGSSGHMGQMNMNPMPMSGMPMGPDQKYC

In assay [2] the test system is transactivating tegument protein VP16 (Human herpesvirus 1), Gal4-VP16 luciferase reporter. Description: VP16 transactivation inhibitors, counter-screen for SRC3 inhibitor project, cell-based, luminescence, high throughput (AID 588794; in the data active = inhibition above about 30%). The settings on record: mammalian cells, VP16-driven luciferase reporter luminescence; at 3.6 µM; active compounds read high. For orientation: Counterscreens check selectivity or assay interference.

Assay [3] has as its target Nuclear receptor coactivator 1 (Homo sapiens) (UniProt Q15788). Kind of assay: SRC1 coactivator transcriptional activity inhibitors, confirmation, cell-based, luminescence, quadruplicate (AID 588820;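 active = mean inhibition above 46.68%, the untreated control wells mean plus 3 SD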;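 also: 0% = DMSO wells and 100% = gossypol 36 µM treated wells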). Conditions: HEK293 GAL4-SRC1 luciferase reporter, at 3.6 µM, active compounds read high.
A short description of assay [4]: VP16 transactivation inhibitors, counter-screen for SRC1 inhibitor project, cell-based, luminescence, high throughput (AID 588824; in the data active = inhibition above about 25%). Conditions: cell-based VP16 transactivation luciferase luminescence; at 3.6 µM; active compounds read high.
Assay [5] in a line: StAR promoter reporter inhibitors, counter-screen for LRH-1 inverse agonist project, cell-based, luminescence, high throughput (AID 651611). Conditions: StAR promoter luciferase reporter counterscreen, at 3.6 µM, active compounds read high.
Assay [6] deals with Nuclear receptor subfamily 5 group A member 2 (Homo sapiens) (UniProt O00482). Description: LRH-1 (NR5A2) inverse agonists, retest, confirmation, cell-based, luminescence (AID 651613; in the data active = inhibition above about 42%;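 also: HEK293T cells co-transfected with LRH-1 and StAR promoter luciferase reporter; 0% = vehicle wells and 100% = parental cells lacking receptor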). The settings on record: cell-based LRH-1 luciferase reporter, inverse agonism; at 3.6 µM; active compounds read high.
Chain of Nuclear receptor subfamily 5 group A member 2 (Homo sapiens) (O00482 whole entry, looked up): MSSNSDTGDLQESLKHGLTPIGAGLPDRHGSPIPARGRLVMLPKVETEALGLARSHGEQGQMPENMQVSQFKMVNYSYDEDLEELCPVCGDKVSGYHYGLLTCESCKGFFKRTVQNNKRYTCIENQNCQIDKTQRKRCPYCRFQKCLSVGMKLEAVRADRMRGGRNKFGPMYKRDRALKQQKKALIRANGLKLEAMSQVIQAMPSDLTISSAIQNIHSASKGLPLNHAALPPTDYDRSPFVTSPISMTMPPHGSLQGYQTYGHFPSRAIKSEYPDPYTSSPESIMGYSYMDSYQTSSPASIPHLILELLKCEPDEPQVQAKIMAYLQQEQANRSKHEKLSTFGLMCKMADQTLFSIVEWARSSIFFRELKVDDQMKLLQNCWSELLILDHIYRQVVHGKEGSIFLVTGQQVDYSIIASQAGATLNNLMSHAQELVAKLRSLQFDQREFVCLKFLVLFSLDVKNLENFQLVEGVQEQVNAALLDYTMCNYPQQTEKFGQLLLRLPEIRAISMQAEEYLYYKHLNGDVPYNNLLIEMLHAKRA
The target of assay [7] is Steroidogenic factor 1 (Homo sapiens) (UniProt Q13285). Kind of assay: SF1 (NR5A1) inverse agonists, counter-screen for LRH-1 inverse agonist project, cell-based, luminescence, high throughput (AID 651614; in the data active = inhibition above about 44%;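 also: cells cotransfected with StAR promoter reporter and SF1 expression vector; 0% = vehicle on cells with receptor and 100% = vehicle on cells lacking receptor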). The settings on record: cell-based SF1 luciferase reporter, at 3.6 µM, active compounds read high.
Chain of Steroidogenic factor 1 (Homo sapiens) (Q13285 whole entry, looked up, the tested form may be a part): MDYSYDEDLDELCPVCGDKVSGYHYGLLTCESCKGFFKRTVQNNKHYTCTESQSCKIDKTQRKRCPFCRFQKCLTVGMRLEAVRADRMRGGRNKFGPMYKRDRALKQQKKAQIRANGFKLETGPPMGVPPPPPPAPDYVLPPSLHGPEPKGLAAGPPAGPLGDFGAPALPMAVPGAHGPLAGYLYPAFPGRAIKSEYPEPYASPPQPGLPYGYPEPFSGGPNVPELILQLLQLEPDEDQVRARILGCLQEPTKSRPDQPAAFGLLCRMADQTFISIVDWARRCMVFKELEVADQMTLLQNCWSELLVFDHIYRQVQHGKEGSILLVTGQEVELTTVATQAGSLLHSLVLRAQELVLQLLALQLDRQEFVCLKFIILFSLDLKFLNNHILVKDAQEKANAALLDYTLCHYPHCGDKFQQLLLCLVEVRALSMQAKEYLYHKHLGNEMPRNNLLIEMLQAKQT
A short description of assay [8]: VP16 transactivation reporter inhibitors, counter-screen for LRH-1 inverse agonist project, cell-based, luminescence, high throughput (AID 651615; in the data active = inhibition above about 33%). Conditions: Gal4-VP16 luciferase reporter cells, at 3.6 µM, active compounds read high.

Chain of Nuclear receptor coactivator 1 (Homo sapiens) (Q15788 whole entry, looked up, the tested form may be a part): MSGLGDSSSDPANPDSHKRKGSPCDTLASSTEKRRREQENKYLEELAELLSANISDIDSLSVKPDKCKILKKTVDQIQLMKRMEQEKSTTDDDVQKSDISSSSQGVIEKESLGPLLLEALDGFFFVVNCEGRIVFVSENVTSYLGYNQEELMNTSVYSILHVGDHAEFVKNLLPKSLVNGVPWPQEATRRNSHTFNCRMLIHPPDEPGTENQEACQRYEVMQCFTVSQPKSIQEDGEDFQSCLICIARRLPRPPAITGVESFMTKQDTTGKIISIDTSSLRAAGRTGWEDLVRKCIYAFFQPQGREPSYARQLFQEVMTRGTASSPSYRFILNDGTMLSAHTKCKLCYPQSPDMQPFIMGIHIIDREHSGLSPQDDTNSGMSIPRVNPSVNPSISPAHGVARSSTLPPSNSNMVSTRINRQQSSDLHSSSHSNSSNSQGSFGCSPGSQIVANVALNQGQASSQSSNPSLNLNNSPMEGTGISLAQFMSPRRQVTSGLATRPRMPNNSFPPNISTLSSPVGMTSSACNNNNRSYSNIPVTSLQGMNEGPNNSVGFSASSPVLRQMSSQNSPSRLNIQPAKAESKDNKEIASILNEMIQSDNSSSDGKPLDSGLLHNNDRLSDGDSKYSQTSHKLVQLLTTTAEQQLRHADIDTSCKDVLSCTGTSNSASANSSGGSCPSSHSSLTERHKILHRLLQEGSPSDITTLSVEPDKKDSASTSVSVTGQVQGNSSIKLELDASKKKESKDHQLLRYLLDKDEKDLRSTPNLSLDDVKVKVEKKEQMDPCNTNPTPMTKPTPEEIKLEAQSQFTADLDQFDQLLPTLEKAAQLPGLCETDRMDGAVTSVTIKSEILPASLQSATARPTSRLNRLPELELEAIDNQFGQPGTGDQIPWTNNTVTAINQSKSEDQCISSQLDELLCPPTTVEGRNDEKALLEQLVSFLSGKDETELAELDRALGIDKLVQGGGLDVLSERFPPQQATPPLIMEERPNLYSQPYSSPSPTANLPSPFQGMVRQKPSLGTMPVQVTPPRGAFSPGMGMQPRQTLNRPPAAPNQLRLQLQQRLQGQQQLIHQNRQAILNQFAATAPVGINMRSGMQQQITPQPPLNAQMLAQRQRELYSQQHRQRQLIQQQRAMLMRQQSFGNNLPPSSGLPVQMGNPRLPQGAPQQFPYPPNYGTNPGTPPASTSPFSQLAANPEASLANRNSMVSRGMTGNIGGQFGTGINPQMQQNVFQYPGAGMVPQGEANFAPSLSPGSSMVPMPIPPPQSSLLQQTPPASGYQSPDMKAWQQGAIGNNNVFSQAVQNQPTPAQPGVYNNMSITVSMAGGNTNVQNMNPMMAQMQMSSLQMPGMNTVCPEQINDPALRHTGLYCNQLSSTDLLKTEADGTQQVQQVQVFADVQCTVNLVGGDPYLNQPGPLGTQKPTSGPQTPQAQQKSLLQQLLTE

Consider `OCC1OC(n2cnc3c(NCc4ccccc4O)ncnc32)C(O)C1O` (stereo unspecified), for which the inhibition in assay [1] was 81% (active); in assay [2], 82.1% (active); in assay [3] it was 45.3%; in assay [4] it was 80% (active); in assay [5], 87.5% (active); in assay [6], 102% (active). The inhibition in assay [7] is 90.3% (active); in assay [8] it was 86.1% (active).
Turning to `Cc1cc(C)nc(NC(=O)c2ccc(COc3ccccc3Cl)cc2)c1`, the inhibition in assay [1] was 36.6%; in assay [2], 45.3% (active); in assay [3] it was 25.2%; in assay [4] it was 42.7% (active); in assay [5], 38.9% (active); in assay [6], 65.1% (active). In addition, the inhibition was 67.1% (active) in assay [7] and 57.7% (active) in assay [8].
In the case of `Cc1onc(-c2ccccc2)c1C(=O)NC(=S)NNC(=O)c1ccccc1O`, the inhibition is 54.8% (active) in assay [1]; 82% (active) in assay [2]; 66.5% (active) in assay [3]; 77.6% (active) in assay [4]; 70% (active) in assay [5]; 96.8% (active) in assay [6]. The inhibition in assay [7] was 83.4% (active); in assay [8], 83.3% (active).
Turning to `Cc1cccn2c(=O)c3cc(C(=O)NCCN4CCOCC4)c(=N)n(Cc4ccc(F)cc4)c3nc12`, the inhibition in assay [1] is 36.9%; in assay [2], 41.6% (active); in assay [3], 44.4%; in assay [4] it was 28.3% (active); in assay [5] it was 45.4% (active); in assay [6] it was 73.9% (active). The inhibition in assay [7] is 61.6% (active); in assay [8] it was 60.1% (active).
With `CCC(NC(=O)Nc1nnc(C(F)(F)F)s1)(C(F)(F)F)C(F)(F)F`, the inhibition in assay [1] was 60.7% (active); in assay [2], 82% (active); in assay [3], 50.1% (active); in assay [4], 85.6% (active); in assay [5] it was 79.3% (active); in assay [6] it was 103% (active). The inhibition in assay [7] is 90.6% (active); in assay [8], 90.5% (active).
Regarding `CC(=NNC(=S)Nc1cccc(Cl)c1)c1ccccn1`, the inhibition in assay [1] was 71% (active); in assay [2], 66.5% (active); in assay [3] it was 44.7%; in assay [4], 65.1% (active); in assay [5], 76.5% (active); in assay [6], 90.8% (active). The values for the inhibition in assay [7] and in assay [8] were 91.1% (active) and 75.7% (active), respectively.
As to `Cc1cc(/C=C2\Sc3ccccc3N2C)cc(C)[n+]1CC1CCCO1` (stereo unspecified), the inhibition in assay [1] is 37.1%; in assay [2], 77.1% (active); in assay [3] it was 34%; in assay [4], 75.3% (active); in assay [5], 77.8% (active); in assay [6], 99.3% (active). Moreover, the inhibition in assay [7] was 90.5% (active); in assay [8] it was 89% (active).
As for `NC(=S)NN=Cc1nccc2ccccc12`, the inhibition is 80% (active) in assay [1]; 26.7% in assay [2]; 58.1% (active) in assay [3]; 20.9% in assay [4]; 74.9% (active) in assay [5]; 89.8% (active) in assay [6]. The inhibition is 79% (active) in assay [7] and 20.6% in assay [8].
In the case of `CC(C)CC[n+]1ccccc1/C=C/c1ccc(N(C)C)cc1`, the inhibition in assay [1] is 60.5% (active); in assay [2], 79.3% (active); in assay [3] it was 54.6% (active); in assay [4] it was 79.3% (active); in assay [5] it was 64.3% (active); in assay [6], 105% (active). The inhibition in assay [7] was 90.4% (active); in assay [8], 87.1% (active).
As to `O=[N+]([O-])c1cc(CN2CCN(c3ccccc3)CC2)c(O)c2ncccc12`, the inhibition in assay [1] was 48.3% (active); in assay [2], 56.4% (active); in assay [3], 9.05%; in assay [4] it was 50.8% (active); in assay [5], 59.3% (active); in assay [6], 90.1% (active). The values for the inhibition in assay [7] and in assay [8] were 85.7% (active) and 73.4% (active), respectively.
Consider `NC(=Nc1nc(-c2ccccn2)cc2ccccc12)c1ccccn1`, for which the inhibition in assay [1] was 79% (active); in assay [2], 47.7% (active); in assay [3], 65.6% (active); in assay [4] it was 28.4% (active); in assay [5], 91.8% (active); in assay [6], 107% (active). Moreover, the figures for the inhibition in assay [7] and in assay [8] were 88.8% (active) and 59.3% (active), respectively.
For `CCN(CC)c1ccc(/C=C/c2ccc3ccc(OC)cc3[n+]2CC)cc1`, the inhibition in assay [1] was 50.1% (active); in assay [2] it was 74.8% (active); in assay [3], 42.6%; in assay [4] it was 74.5% (active); in assay [5] it was 67.8% (active); in assay [6], 96.4% (active). Further, the inhibition was 90.8% (active) in assay [7] and 84.1% (active) in assay [8].
`CCCCCCn1c2c(c(=N)c3c1CCC3)CCC2`: the inhibition in assay [1] is 61.3% (active); in assay [2], 76.9% (active); in assay [3], 55.4% (active); in assay [4], 76.4% (active); in assay [5], 68.7% (active); in assay [6], 110% (active). In addition, the inhibition was 91.7% (active) in assay [7] and 93.6% (active) in assay [8].
For the molecule `CN(C)CCOc1ccc2c(c1)C(=O)C(=Cc1ncc([N+](=O)[O-])n1C)C2`, the inhibition in assay [1] is 54.2% (active); in assay [2], 35.2% (active); in assay [3], 43%; in assay [4], 27% (active); in assay [5] it was 68.6% (active); in assay [6] it was 88.4% (active). Also, the inhibition in assay [7] was 73.7% (active); in assay [8], 51.6% (active).
As for `CC1Cc2ccccc2N1c1ncnc(N)c1[N+](=O)[O-]` (stereo unspecified), the inhibition in assay [1] is 84.3% (active); in assay [2], 68% (active); in assay [3], 81.5% (active); in assay [4], 65.6% (active); in assay [5] it was 39.9% (active); in assay [6] it was 63.6% (active). For the same molecule, the inhibition in assay [7] was 46.7% (active); in assay [8] it was 82.4% (active).
On to `CCN1CCN(/C=N/c2nc3c(s2)CCCC3)CC1`, for which the inhibition in assay [1] is 19.2%; in assay [2], -9.09%; in assay [3], -62.9%; in assay [4], -59.3%; in assay [5] it was -69.4%; in assay [6], -91.2%. Moreover, the inhibition in assay [7] was -86.7%; in assay [8], -69.9%.
`N=c1c2c(n(Cc3ccc(Cl)cc3)c3c1CCC3)CCC2`: the inhibition in assay [1] was 55.8% (active); in assay [2], 68.7% (active); in assay [3], 47.1% (active); in assay [4], 61.9% (active); in assay [5] it was 58.6% (active); in assay [6] it was 105% (active). In addition, the figures for the inhibition in assay [7] and in assay [8] were 85.1% (active) and 78.3% (active), respectively.

The term inhibition denotes the relative decrease from the control value, in per cent.
